Drawing on PubChem BioAssay (NCI), this text covers growth for 16 molecules.

Holding throughout (assay): NCI-60 one-dose screen, 48 h (100 = growth as untreated, 0 = no growth, -100 = all killed)
Conditions in all cases: 10 µM unless noted

Assay [1] has as its system RPMI-8226 leukemia.
Assay [2] relates to OVCAR-8 ovarian.
Assay [3] concerns OVCAR-5 ovarian.
In assay [4] the test system is OVCAR-4 ovarian.
The test system of assay [5] is SK-OV-3 ovarian.
For assay [6], the system named is IGROV1 ovarian.
The subject of assay [7] is OVCAR-3 ovarian.
The test system of assay [8] is HS 578T breast.
Assay [9] concerns NCI/ADR-RES ovarian.
Assay [10] relates to T-47D breast.
The subject of assay [11] is BT-549 breast.
Assay [12] has as its system MDA-MB-435 melanoma.
The test system of assay [13] is SW-620 colon.
The subject of assay [14] is MCF7 breast.
Assay [15] concerns HCT-116 colon.
For assay [16], the system named is HCC-2998 colon.
The test system of assay [17] is KM12 colon.
Assay [18] deals with SR leukemia.

This is part of a sample that, as a whole, favours compounds with a hit. Of some 83,000 tested, about 20% had one in any assay.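 Single-concentration screen, 48 h exposure, 96-well plates. Endpoint: percent growth. Below 10 = active.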 Values without a mark were called inactive. Active and inactive are the calls of the source.

`CC1=C(C)C(=O)OC([C@](C)(O)[C@]2(O)CC[C@@]3(O)[C@@H]4C[C@H]5O[C@]56CC=CC(=O)[C@]6(C)[C@H]4CC[C@]23COC(=O)c2ccc(C)o2)C1` (some centres not stated): the growth in assay [1] was -17.3% (active); in assay [2], -13.8% (active); in assay [3], -69.8% (active); in assay [4], -32.9% (active); in [5], -51.7% (active); in assay [6], -54.4% (active). The growth in assay [7] is -96.2% (active); in assay [8] it was 3.52% (active); in assay [9], 14.5%; in [10], -57.1% (active); in assay [11] it was -49.3% (active); in assay [12], -76.9% (active). Further, the growth in [13] is -55.6% (active); in assay [14], -66.2% (active); in [15], -43.5% (active); in assay [16] it was -73.7% (active); in [17], -69% (active).
Take `CNCCCn1c2c(c3ccc([N+](=O)[O-])cc3c1=O)C(=O)c1cc(OC)cnc1-2`: the growth in assay [18] was 2.17% (active); in [2] it was -14.9% (active); in assay [3], 1.76% (active); in assay [4], -25.9% (active); in assay [5] it was -15.8% (active); in [6] it was 0.722% (active). Also, the growth in assay [7] is -45.1% (active); in [8], 15.6%; in [10], -7.15% (active); in assay [11], -25.6% (active); in [12], -76.7% (active); in assay [13], -34.1% (active). Also, the growth is 0.912% (active) in [14], -53.9% (active) in assay [15], 11.1% in assay [16] and -4.18% (active) in assay [17].
In the case of `C=C1CCC2C3(C)COC(C)(C)OC3CCC2(C)C1C/C=C1/C(=O)OCC1OC(C)=O` (configuration not stated), the growth in assay [1] is -42% (active); in assay [2], -5.77% (active); in assay [3] it was 38.3%; in assay [4], 32.3%; in assay [5], 97.4%; in assay [6] it was 69.6%. Moreover, the growth is -9.88% (active) in assay [7]; 12% in [8]; 51% in assay [9]; 27.7% in assay [10]; 52.9% in [11]; 27.1% in assay [12]. The growth in assay [13] is -38.8% (active); in assay [14], 16.5%; in [15], -21.1% (active); in assay [16], 100%; in assay [17] it was 10.1%.
As for `COc1ccc(-c2cnoc2-c2cc(OC)c3c(c2)OCCO3)cc1`, the growth in assay [18] is 3.75% (active); in assay [2], 9.43% (active); in [3], 31.9%; in assay [4], 50.4%; in assay [5] it was 11.7%; in assay [6] it was 29.2%. Also, the growth is -18.6% (active) in assay [7]; 45.7% in assay [8]; 3.01% (active) in assay [9]; 3.85% (active) in [11]; -27.9% (active) in assay [12]; 19.5% in assay [13]. Further, the growth in [14] is 12.4%; in assay [15], -12.3% (active); in assay [16] it was 8.32% (active); in [17], 3.62% (active).
Regarding `CCCCCCNC(=O)Oc1ccc(/C(=C(\C)c2ccccc2)c2ccc(OCCN(CC)CC)cc2)cc1`, the growth is 1.65% (active) in assay [18]; 63.5% in assay [2]; 76.9% in [3]; 64.4% in assay [4]; 74.3% in assay [5]; 59.2% in assay [6]. Further, the growth in [7] is 66.9%; in assay [8], 36.4%; in [9] it was 70.6%; in [10] it was 35.5%; in assay [11], 71.8%; in assay [13], 18.8%. Moreover, the growth is 16.1% in assay [14], 30.2% in assay [15], 60% in assay [16] and 37.8% in assay [17].
Turning to `C=C1CCC2C3(C)COC(c4ccc(OC)cc4Br)OC3CCC2(C)C1/C=C/C1=CCOC1=O` (configuration not stated), the growth in assay [1] was 7.47% (active); in assay [2], 79.3%; in [3] it was 98.3%; in assay [4], 67.9%; in assay [5] it was 97.5%; in [6], 79.8%. Further, the growth is 80.8% in assay [7]; 94.7% in assay [8]; 68.6% in assay [9]; 41.3% in [10]; 73.8% in assay [11]; 93.7% in [12]. The growth in [13] is 84%; in assay [14], 60.7%; in assay [15], 53.9%; in assay [16] it was 57.9%; in assay [17], 83.4%.
`CC/C=C\C[C@H](O)C/C=C1/C(=O)C=C[C@@H]1C/C=C\CCCC(=O)OC(C)C`: the growth in assay [1] is -21.6% (active); in assay [2] it was 5.63% (active); in assay [3], 9.35% (active); in [4], 23.3%; in assay [5], 16.4%; in assay [6], -2.92% (active). The growth in [7] was -39.6% (active); in assay [8], 53.9%; in [9] it was 6.4% (active); in assay [10], 6.79% (active); in assay [11] it was -18.3% (active); in assay [12] it was 2.16% (active). Further, the growth in assay [13] was 0.553% (active); in assay [14], 3.64% (active); in assay [15] it was -70.1% (active); in assay [16], -88% (active); in assay [17], -62.2% (active).
Turning to `Cn1c2ccccc2c2c3[nH]c(=O)[nH]c(=O)c3c3c4ccccc4n(C)c3c21`, the growth was 33.1% in assay [1]; 31.3% in [2]; 23.8% in assay [3]; -10.1% (active) in [4]; 48.6% in [5]; 22.5% in [6]. Besides, the growth in assay [7] is 4.89% (active); in assay [8], -7.29% (active); in assay [9], 32.2%; in assay [10] it was 42.5%; in assay [11], 39.7%; in [12] it was 36.5%. Moreover, the growth in assay [13] is 33.1%; in [14], 32.9%; in assay [15], 17.6%; in [16] it was 73.9%; in [17], 24.2%.
Regarding `Brc1cccc(-c2nc(-c3ccc4c(c3)OCCO4)co2)c1`, the growth is 58.1% [25 µM] in assay [1]; 71.8% [25 µM] in assay [2]; 81.4% [25 µM] in [3]; 81% [25 µM] in [4]; 69.7% [25 µM] in assay [5]; 62.1% [25 µM] in assay [6]. Also, the growth in [7] is 32.7% [25 µM]; in [8], 65.4% [25 µM]; in assay [9], 28.5% [25 µM]; in [10], 46.6% [25 µM]; in assay [11] it was 68.7% [25 µM]; in assay [12], -31.9% [25 µM] (active). For the same molecule, the growth in [13] was 23% [25 µM]; in assay [14], 37% [25 µM]; in assay [15], 31.8% [25 µM]; in [16], 92.1% [25 µM]; in assay [17], 38.5% [25 µM].
In the case of `COc1ccc(/C=c2/c(=O)[nH]c3nc4sc(C)c(C)c4c(=O)n23)cc1`, the growth in assay [18] is 53.9%; in assay [2], 77.8%; in [3], 105%; in assay [5], 102%; in [6], 97.8%; in assay [7] it was 101%. Besides, the growth was 99.6% in assay [8]; 79.3% in assay [9]; 92.7% in [10]; 85.1% in assay [11]; 86.8% in assay [12]; 107% in assay [13]. In addition, the growth in assay [14] is 93.6%; in assay [15], 93.1%; in [16], 113%; in assay [17] it was 99.2%.
Turning to `O=c1c2c3c(sc2n2c(CCl)nnc2n1Cc1ccccc1)CCCC3`, the growth is -38.8% (active) in assay [1]; 7.48% (active) in assay [2]; -58.9% (active) in assay [3]; -99.3% (active) in assay [4]; 103% in assay [5]; -42.9% (active) in assay [6]. Moreover, the growth in assay [7] is -98.4% (active); in [8], -36.1% (active); in [9], 19%; in [10] it was -69.9% (active); in assay [11], -93.5% (active); in [12] it was -64.5% (active). Besides, the growth in [13] was -82.9% (active); in assay [14] it was -79.9% (active); in [15], -56.2% (active); in assay [16], -69.3% (active); in assay [17], -69.6% (active).
Take `Nc1c(C(=O)Nc2ccccc2Cl)sc2nc3c(cc12)CCCCCC3`: the growth in assay [18] was 13.2%; in assay [2] it was 48.8%; in [3], 60.9%; in assay [5], 43.9%; in [6] it was 25.9%; in assay [7], 21.5%. Moreover, the growth in assay [8] is 17.3%; in [9], 35%; in assay [10], 41.4%; in assay [11], 39.8%; in assay [12] it was -16.1% (active); in assay [13], 34.3%. Also, the growth in assay [14] is 13.8%; in assay [15], 19.2%; in assay [16], 33%; in [17], 29.2%.
Regarding `CC(=O)CC(C)(C)c1ccc(Cl)cc1`, the growth is 98.3% in assay [1]; 101% in [2]; 95.7% in assay [3]; 93.6% in assay [4]; 107% in [5]; 96% in assay [6]. In addition, the growth is 97.4% in assay [7]; 99.5% in [8]; 96.2% in assay [9]; 94.2% in assay [10]; 101% in assay [11]; 104% in [12]. Besides, the growth in [13] was 100%; in assay [14], 105%; in assay [15], 97.5%; in assay [16] it was 98.7%; in [17], 108%.
As to `O=C(CO[N+](=O)[O-])Nc1ccc(C(=O)/C=C/c2ccc(Cl)cc2)cc1`, the growth in assay [1] was -14.2% (active); in assay [2], 27.2%; in assay [3] it was 66.9%; in assay [4] it was 76.1%; in assay [5], 89.3%; in assay [6] it was -26% (active). The growth in [7] is 0.332% (active); in assay [8] it was 89.7%; in assay [9], 29.9%; in [10], 55.5%; in assay [11], 18.9%; in assay [12] it was -2.76% (active). The growth in assay [13] was -61.8% (active); in assay [14], 1.64% (active); in assay [15], -49.2% (active); in [16] it was -61.3% (active); in assay [17] it was -60.6% (active).
Take `COc1ccc(-c2cn3c(-c4ccc(OC)cc4)cnc3c(Oc3ccc4c(C)cc(=O)oc4c3)n2)cc1`: the growth was 63.7% in assay [1]; 26.3% in [2]; 88% in [3]; -18.6% (active) in [4]; 90.6% in [5]; 70.6% in [6]. Moreover, the growth is 46.6% in assay [7]; 57.6% in assay [8]; 29.9% in assay [9]; 45.3% in assay [10]; 29.2% in assay [11]; 37.2% in assay [12]. Moreover, the growth in assay [13] is 39%; in assay [14], 44.2%; in assay [15], 33.9%; in [16] it was 77.1%; in assay [17], 43%.
As for `CSc1nc(NCCO)c(C#N)c(-c2cccc(N)c2)n1`, the growth was 99.7% in assay [1]; 98.8% in assay [2]; 96.2% in assay [3]; 96.4% in [4]; 93% in assay [5]; 92% in assay [6]. Further, the growth was 113% in assay [7]; 96.5% in assay [8]; 99.8% in [9]; 87.8% in assay [10]; 98% in assay [11]; 105% in assay [12]. For the same molecule, the growth is 103% in [13]; 94.7% in assay [14]; 98.9% in assay [15]; 109% in assay [16]; 99.4% in assay [17].
